Data taken from PubChem BioAssay (NCI).
Where “and” joins values, the source holds several entries; their conditions need not be identical. Identical values can stand only once. Compounds without any hit were thinned out: in the full panel of roughly 83,000, 20% have a hit.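 For each line, cells grew in 96-well plates with the test compound present at a single concentration for 48 hours.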 Unmarked numbers belong to inactive results. Calls of active or inactive are those of the source. The calls were made as follows: active = growth percent below 10; inactive = the rest.

Each compound was assayed on MDA-MB-468 breast (assay: NCI-60 one-dose screen, 48 h (100 = growth as untreated, 0 = no growth, -100 = all killed)). Conditions: 10 µM unless noted.

SMILES	growth
N/N=C(\C(=N\N)c1ccccc1)c1ccccc1	94%
O=C1/C(=C/c2ccc3c(c2)OCO3)SC(=S)N1C1c2ccccc2Oc2ccccc21	90.4%
CCCCNC(=O)NS(=O)(=O)Cc1ccccc1	112%
N=C1CC(=O)NN1C(=O)CSc1nc2sc3c(c2c(=O)n1-c1ccc(Cl)cc1)CCCC3	106%
COc1cc(Nc2ncccc2NC(=O)c2cn(Cc3cccc(Oc4ccccc4)c3)nn2)cc(OC)c1	65.9%
NC(=O)c1cccc([C@@H]2O[C@H](CO)[C@@H](O)[C@H]2O)c1	87.7%
N=C(N)N=Nc1ccc(NN=C(N)N)cc1	103%
CO[C@H](C(=O)[C@@H](O)[C@@H](C)O)[C@@H]1Cc2cc3cc(O[C@H]4C[C@@H](O[C@H]5C[C@@H](O)[C@H](O)C(C)O5)[C@H](O)C(C)O4)c(C)c(O)c3c(O)c2C(=O)[C@H]1O[C@H]1C[C@@H](O[C@H]2C[C@@H](O[C@H]3C[C@@H](OC)[C@H](O)C(C)O3)[C@@H](O)C(C)O2)C(O)(O)C(C)O1 (stereo not given in full)	-30.2% (active)
O=C(CSc1nc2ccc([N+](=O)[O-])cc2[nH]1)Nc1ccc(F)cc1	22.3%
O=[N+]([O-])c1cccc(/C=N/NC(=S)NC23CC4CC(CC(C4)C2)C3)c1	82.1%
O=C1/C(=C/c2ccc(-c3cccc(C(F)(F)F)c3)o2)SC(=S)N1CCc1ccc(O)cc1	95%
CC[C@@H](C(=O)[C@H](C)[C@H](O)[C@@H](C)[C@H]1O[C@H]([C@@H](CC)C(=O)N(CC)CC)CC[C@H]1C)C1O[C@]2(C=C[C@@H](O)[C@]3(CC[C@@](C)([C@H]4CC[C@](O)(CC)[C@H](C)O4)O3)O2)[C@H](C)C[C@@H]1C (stereo not given in full)	-18.3% (active)
CCOC(=O)C1=C(C)Nc2nc3ccccc3n2C1c1ccccc1 (stereo not given)	85.6%
Cn1c(=O)c2c(nc3n2CCN(CCc2ccc(OCCN4CCOCC4)cc2)C3)n(C)c1=O	97.9%
CC(=O)/C(N=Nc1ccc(S(=O)(=O)c2ccc(N=N/C(C(C)=O)=C(/C)O)cc2)cc1)=C(\C)O	108%
COc1ccc2nc3cc(Cl)ccc3c(N3CCN(c4nccc(NCc5ccccc5)n4)CC3)c2c1	15%
CCN(CC)CCCC(Nc1c2ccc(Cl)cc2nc2ccc(OC)cc12)c1ccncc1 (stereo not given)	88.5%
OCC1OC(OC2C(O)C(CO)OC2(CO)OC2OC(CO)C(O)C(O)C2O)C(O)C(O)C1O (stereo not given)	112%

SMILES	growth
COC(=O)Nc1nc2ccc(Sc3ccccc3)cc2[nH]1	-3.91% (active)
C=C1C(=O)O[C@H]2[C@H]1CC/C(CNC(=O)c1cccc3ccccc13)=C\CC[C@@]1(C)O[C@@H]21	33.8%
CCN(CC)c1ccc(/C=C/C(=O)c2cccc(NS(C)(=O)=O)c2)cc1	35.4%
CC(=O)NCNC(C)=O	103%
COc1ccc(OC)c(Cn2cc3c(c2-c2ccccc2)CCc2cnoc2-3)c1	29.7%
COc1ccc(C(=O)c2cc3c(N)c(C(=O)Nc4cccc5ccccc45)sc3nc2C)cc1	-0.26% (active)
O=C(O)c1ccc(-n2cc(CNc3ccc(F)cc3)c(-c3ccc(C(F)(F)F)cc3)n2)cc1	83.2%
O=C(O)/C=C\C(=O)Nc1cccc2ccccc12	92.2% and 111%
Cc1ccsc1/C=C/C1=NCCCN1C	92.4%
CC(=O)c1c(C)[nH]c(-c2nc3ccc(N4CCN(C)CC4)cc3[nH]2)c1-c1ccccc1	24.1%
OC(CNc1ccnc2cc(Cl)ccc12)CNc1ccnc2cc(Cl)ccc12	-67.9% (active)
NNC(=O)Oc1c(Cl)cc(Cl)cc1[N+](=O)[O-]	112%
COc1cc(/C=C/C(=O)c2cc(OC)c(OC)c(OC)c2)ccc1Oc1nc(NCCO)nc(N2CCOCC2)n1	-20.8% (active)
COc1ccc(/C=N\NC(=O)c2ccncc2)cc1O	92.8%
N=C(N)c1nn(C2OC(CO)C(O)C2O)c2nc[nH]c(=O)c12 (stereo not given)	-59% (active)
CCCCOc1ccc(S(=O)(=O)N2CCN(c3nccc(N4CCOCC4)n3)CC2)cc1	6.94% (active)
CCOc1nc(-c2ccccc2)cc2c(O)c(C(=O)N/N=C/c3ccccc3O)[nH]c(=O)c12	88.6%
